# Out of some 25,000 compounds screened, about 970 (3.9%) were called active. Not shown: some 8% with an inconclusive outcome. This is one part of a sample in which actives are shown more often than they occur. The rule behind the calls is not given here.
# Experiments:
# Test in all cases: Primary Screen for Target Class Profiling of Small Molecule Inhibitors of Methyltransferases
# [1] = target: Catechol O-methyltransferase (Homo sapiens) (UniProt P21964); details: purified enzyme, MTase-Glo SAH luminescence; activity change, negative = inhibition: at 40 µM, stronger effect = lower value; outcome: 40 uM
# Text: (§1) PI: Matthew D. Hall Ph.D. and Quinlin M. Hanson Ph.D.
# (§2) National Center for Advancing Translational Sciences (NCATS)
# (§3) National Institute of Health (NIH), Rockville, MD
# (§4) Target class profiling (TCP) is a chemical biology approach amenable to investigating understudied biological targets. TCP is achieved by developing a generalizable assay platform and applying it to screen a curated set of compound libraries against representative members of a target class. Small molecule methyltransferases (SMMTase) are a subclass of methyltransferase that act on metabolites to modulate signaling pathways, metabolize xenobiotics, or balance the available methyl pool. We screened four curated libraries totaling 27,574 unique compounds against the SMMTases nicotinamide N-methyltransferase (NNMT), phenylethanolamine N-methyltransferase (PNMT), histamine N-methyltransferase (HNMT), glycine N-methyltransferase (GNMT), catechol O-methyltransferase (COMT), and guanidinoacetate N-methyltransferase (GAMT). The data generated by this TCP can be leveraged for informed tool molecule development. For example, in the associated publication we identified a chemotype of HNMT-selective inhibitors. Additionally, we identified a putative SMMTase-selective inhibitor with potential as a tool molecule for studying broader methyltransferase biology.
# (§5) High-through put screening assays were developed at the National Center for Advancing Translational Science (NCATS) for the enzymes NNMT, PNMT, HNMT, GNMT, COMT, and GAMT. Enzymatic activity was measured as a function of SAM cofactor conversion using the MTase Glo kit (Promega) for all enzymes. All assays were performed in 1536-well format with substrates and SAM concentrations at KM values. Enzyme concentration and assay timing were optimized for 10-20% SAM conversion. Initial screening of 27,574 compounds was done as single-point assays using the highest compound concentration (40 uM). […] These compounds were replated in 11-point dose response and assayed against NNMT, PNMT, HNMT, GNMT, COMT, GAMT, and a counter-assay. The IC50 and efficacy (maximal response) values were determined for each dose-response curve. These values are also accounted for in the area under the curve (AUC) values.
# (§6) PROTOCOL TABLE (as described by Inglese J, Shamu CE and Guy RK. 2007)
# (§7) SEQUENCE No. (e.g., 1, 2, 3, etc.); […] (e.g., Cells, Incubation, Reagent, etc.); VALUE; DESCRIPTION.
# (§8) 1; Reagent; 2 uL; SMMTase Enzyme (2x) in reaction buffer, columns 1- 48.
# (§9) 2; Reagent; 1 uL; SAM (4x) in reaction buffer, columns 1-48.
# (§10) 3; Controls; 23 nL; DMSO in column 4; sinefungin in DMSO (0 uM - 40 uM) in 7-point 1:2 dilution series (n = 2) in column 2.
# (§11) 4; Compounds; 23 nL; Columns 5-48.
# (§12) 5; Reagent; 1 uL; Substrate (4x) in reaction buffer, columns 2-48.
# (§13) 6; Time; 20-30 min; Incubation.
# (§14) 7; Reagent; 1 uL; MTase-Glo reagent (5X), columns 1-48.
# (§15) 8; Time; 30 min; Incubation.
# (§16) 9; Reagent; 5 uL; MTase-Glo Detection reagent, columns 1-48.
# (§17) 10; Time; 30 min; Incubation, luminescence evolution.
# (§18) 11; Detection; Luminescence; ViewLux uHTS Microplate Imager (PerkinElmer).
# (§19) NOTES (numbers refer to Sequence numbers above)
# (§20) 1, 2, 5. White Medium Binding Greiner 1536-well plates (Cat #789175-F, Greiner Bio-One, Monroe, NC); Reaction buffer: 50 mM Tris, pH 8.0, 3 mM MgCl2, 1 mM EDTA, 50 mM NaCl, 1 mM DTT, and 0.1 mg/mL BSA. Evaporation was prevented by covering assay plates with metal lids containing holes to allow gas diffusion.
# (§21) 1. Six SMMTase were profiled: HNMT, GNMT, PNMT, COMT, NNMT, GAMT
# (§22) 5. The corresponding substrate was used for each enzyme: HNMT - 5.3 uM Histamine; GNMT - >500 uM Glycine; PNMT - 16.2 uM Norephinephrine; COMT - 13.7 uM Norephinephrine; NNMT - 3.8 uM Nicotinamide; GAMT - 2.5 uM Guanidinoacetate.6, 8, 10. Room temperature
# (§23) 6. Final reaction conditions: 10 nM COMT, 5 uM SAM, 15 uM norepinephrine, 50 mM Tris, pH 8.0, 3 mM MgCl2, 1 mM EDTA, 50 mM NaCl, 1 mM DTT, and 0.1 mg/mL BSA; refer to tables 2 and S1 for specific timing.
# 8. […]
# [2] = target: Glycine N-methyltransferase (Homo sapiens) (UniProt Q14749); details: purified enzyme, MTase-Glo SAH luminescence; measured here: GNMT inhibition; at 40 µM; stronger effect = lower value
# Text: as §1, §2, §3, §4, §5, §6, §7, §8, §9, §10, §11, §12, §13, §14, §15, §16, §17, §18, §19, §20, §21, §22, §23
# 8. […]
# [3] = target: Guanidinoacetate N-methyltransferase (Homo sapiens) (UniProt Q14353); details: purified enzyme, MTase-Glo SAH luminescence; measured here: GAMT inhibition; at 40 µM; stronger effect = lower value
# Text: as §1, §2, §3, §4, §5, §6, §7, §8, §9, §10, §11, §12, §13, §14, §15, §16, §17, §18, §19, §20, §21, §22, §23
# 8. […]
# [4] = target: Histamine N-methyltransferase (Homo sapiens) (UniProt P50135); details: purified enzyme, MTase-Glo SAH luminescence; measured here: HNMT inhibition; at 40 µM; stronger effect = lower value
# Text: as §1, §2, §3, §4, §5, §6, §7, §8, §9, §10, §11, §12, §13, §14, §15, §16, §17, §18, §19, §20, §21, §22, §23
# 8. […]
# [5] = target: Nicotinamide N-methyltransferase (Homo sapiens) (UniProt P40261); details: purified enzyme, MTase-Glo SAH luminescence; measured here: NNMT inhibition; at 40 µM; stronger effect = lower value
# Text: as §1, §2, §3, §4, §5, §6, §7, §8, §9, §10, §11, §12, §13, §14, §15, §16, §17, §18, §19, §20, §21, §22, §23
# 8. […]
# [6] = target: Phenylethanolamine N-methyltransferase (Homo sapiens) (UniProt P11086); details: purified enzyme, MTase-Glo SAH luminescence; measured here: PNMT inhibition; at 40 µM; stronger effect = lower value
# Text: as §1, §2, §3, §4, §5, §6, §7, §8, §9, §10, §11, §12, §13, §14, §15, §16, §17, §18, §19, §20, §21, §22, §23
# 8. […]
# % is set by controls: 0 for no effect and ±100 for the full control effect.
# Chain of Phenylethanolamine N-methyltransferase (Homo sapiens) (P11086 whole entry, looked up): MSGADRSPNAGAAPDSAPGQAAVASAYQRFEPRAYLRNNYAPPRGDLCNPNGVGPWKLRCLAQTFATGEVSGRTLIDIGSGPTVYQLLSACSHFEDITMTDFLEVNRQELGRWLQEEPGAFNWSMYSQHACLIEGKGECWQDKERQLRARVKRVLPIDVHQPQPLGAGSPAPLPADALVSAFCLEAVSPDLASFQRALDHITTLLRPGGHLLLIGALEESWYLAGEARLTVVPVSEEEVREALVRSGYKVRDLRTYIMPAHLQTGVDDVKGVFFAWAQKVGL
# Chain of Nicotinamide N-methyltransferase (Homo sapiens) (P40261 whole entry, looked up): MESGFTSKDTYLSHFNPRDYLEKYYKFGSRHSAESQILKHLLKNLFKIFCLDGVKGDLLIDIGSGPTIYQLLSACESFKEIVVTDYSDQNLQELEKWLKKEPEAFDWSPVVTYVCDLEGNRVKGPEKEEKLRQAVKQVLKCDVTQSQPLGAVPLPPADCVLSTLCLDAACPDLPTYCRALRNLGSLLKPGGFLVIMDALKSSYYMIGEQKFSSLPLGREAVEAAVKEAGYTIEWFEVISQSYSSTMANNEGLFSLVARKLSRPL
# Chain of Catechol O-methyltransferase (Homo sapiens) (P21964 whole entry, looked up): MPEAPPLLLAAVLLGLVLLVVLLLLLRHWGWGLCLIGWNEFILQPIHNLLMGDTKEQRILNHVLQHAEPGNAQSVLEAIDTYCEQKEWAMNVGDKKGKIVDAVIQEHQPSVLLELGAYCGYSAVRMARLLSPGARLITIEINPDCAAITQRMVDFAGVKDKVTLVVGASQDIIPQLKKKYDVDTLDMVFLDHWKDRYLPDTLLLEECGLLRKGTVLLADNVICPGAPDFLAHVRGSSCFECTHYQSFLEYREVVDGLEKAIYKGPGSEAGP
# Chain of Glycine N-methyltransferase (Homo sapiens) (Q14749 whole entry, looked up): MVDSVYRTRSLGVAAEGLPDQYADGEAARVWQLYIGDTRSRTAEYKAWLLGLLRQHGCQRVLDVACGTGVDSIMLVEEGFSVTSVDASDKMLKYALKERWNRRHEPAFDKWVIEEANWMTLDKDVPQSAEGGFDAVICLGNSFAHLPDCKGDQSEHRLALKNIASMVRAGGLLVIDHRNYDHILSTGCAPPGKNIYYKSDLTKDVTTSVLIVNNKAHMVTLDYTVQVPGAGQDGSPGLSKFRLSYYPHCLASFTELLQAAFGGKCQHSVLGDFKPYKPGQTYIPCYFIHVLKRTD
# Chain of Histamine N-methyltransferase (Homo sapiens) (P50135 whole entry, looked up): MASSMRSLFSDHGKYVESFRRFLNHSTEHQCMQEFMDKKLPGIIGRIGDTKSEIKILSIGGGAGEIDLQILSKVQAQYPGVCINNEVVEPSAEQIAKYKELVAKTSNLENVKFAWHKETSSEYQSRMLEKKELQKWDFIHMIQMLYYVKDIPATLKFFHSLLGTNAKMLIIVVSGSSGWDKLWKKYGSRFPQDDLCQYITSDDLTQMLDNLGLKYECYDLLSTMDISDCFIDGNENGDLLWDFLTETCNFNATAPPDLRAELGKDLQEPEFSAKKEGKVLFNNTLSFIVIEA
Structure (SMILES),"activity change, negative = inhibition [1]","activity change, negative = inhibition [2] [%]","activity change, negative = inhibition [3] [%]","activity change, negative = inhibition [4] [%]","activity change, negative = inhibition [5] [%]","activity change, negative = inhibition [6] [%]"
CCNC(=O)C#Cc1ccc2c(C(=Nc3ccc(CN(C)C)cc3)c3ccccc3)c(O)[nH]c2c1,-18.4% (active),-35.9,-5.11,-64.7,-34.2,-13.1
Cc1cc(C[C@@H]2COC[C@@H]2NC(=O)c2cccc(-n3nc(C)cc3C)c2)on1,-7.5% (inactive),-5.02,-7.68,-5.59,-12.1,-25.6
O=C(NCc1cc2n(n1)CCCN(C1CCCCC1)C2)c1cccc(F)c1,-1.85% (inactive),-1.07,-0.04,-13,-2.3,3.54
CN1C(=O)c2cc(C(=O)NCCc3cccs3)nn2CC1(C)C(=O)NCc1ccc(F)cc1 (configuration not stated),1.71% (inactive),3.48,0,-2.18,9.12,3.02
COc1ccc(S(=O)(=O)N2CCCCC2c2n[nH]c(C)n2)cc1 (configuration not stated),12.4% (inactive),15.6,2.87,11.2,10.1,11.2
COc1ccccc1CNC(=O)c1nn(CC2CC2)c2c1CNCC2,-8.87% (inactive),-6.08,-7.04,-9.87,-14.1,-12.2
CCNc1ccnc(N2C[C@H]3CN(C(=O)N(C)C)C[C@@]3(C(=O)O)C2)n1,1.84% (inactive),0.021,1.18,0.65,1.12,-1
